The nature of this test: chemical genetic growth profiling, strain panel (AID 1159580).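 Also: tested at 20 µM; growth read once vehicle control cultures reached saturation at 30 °C; 1 = growth at the plate median or of vehicle wells; lower values mean less growth of the strain.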 As to conditions: growth OD.
Setting [1] is: S. cerevisiae deletion strains, locus YAL013W, strain DEP1, active compounds read low.
Where [2] appears, read: S. cerevisiae deletion strains, locus YAL040C, strain CLN3, active compounds read low.
Setting [3] is: S. cerevisiae deletion strains, locus YCL061C, strain MRC1 (second series), active compounds read low.
Setting [4] is: S. cerevisiae deletion strains, locus YDR363W, strain ESC2, active compounds read low.
Where [5] appears, read: S. cerevisiae deletion strains, locus YER002W, strain NOP16, active compounds read low.
The mark [6] stands for this setting: S. cerevisiae deletion strains, locus YGR229C, strain SMI1, active compounds read low.
Where [7] appears, read: S. cerevisiae deletion strains, locus YMR307W, strain GAS1, active compounds read low.
Setting [8] is: S. cerevisiae deletion strains, locus YNL175C, strain NOP13, active compounds read low.
The mark [9] stands for this setting: S. cerevisiae deletion strains, locus YNL197C, strain WHI3, active compounds read low.
[10] abbreviates: S. cerevisiae deletion strains, locus YNL224C, strain SQS1, active compounds read low.
Where [11] appears, read: S. cerevisiae deletion strains, locus YOR083W, strain WHI5 (second series), active compounds read low.
[12] abbreviates: S. cerevisiae deletion strains, locus YPL055C, strain LGE1, active compounds read low.
Setting [13] is: S. cerevisiae deletion strains, locus YPL241C, strain CIN2, active compounds read low.
[14] abbreviates: S. cerevisiae deletion strains, locus YDR150W, strain NUM1, active compounds read low.
[15] abbreviates: S. cerevisiae deletion strains, locus YJR075W, strain HOC1, active compounds read low.
Where [16] appears, read: S. cerevisiae deletion strains, locus YNL322C, strain KRE1, active compounds read low.

Each structure is given as a SMILES string. About 2,000 (36%) of roughly 5,500 compounds were called active. Inconclusive results (about 18%) are left out. The list shows a part of the results. A number with no mark means an inactive call. Rule as the data show it: active = normalized growth mostly below about 0.91 (no sharp cut-off); inconclusive = no clear call, values can overlap the other calls; inactive = mostly above about 0.92.

As for `CCOC(=O)c1cnc2c(cnn2CC)c1NN=C(C)C`, the normalized growth under setting [1] is 0.918; the normalized growth under setting [2] was 1.01; the normalized growth under setting [3] was 0.943 (active); the normalized growth under setting [4] is 0.918; the normalized growth under setting [5] was 0.959; the normalized growth under setting [6] is 0.76 (active). Besides, the normalized growth runs as follows: under setting [7], 0.856 (active); (S. cerevisiae deletion strains, locus YNL153C, strain GIM3, active compounds read low) 0.909; under setting [8], 0.961; under setting [9], 0.976; under setting [10], 0.97; under setting [11], 0.844 (active). For the same compound, the normalized growth under setting [12] is 0.966 and the normalized growth under setting [13] was 0.964.
For `CCCCNc1c(C(=O)OCC)c(C)nc2c1cnn2CC`, the normalized growth under setting [2] was 0.933; the normalized growth under setting [3] is 0.998; the normalized growth under setting [14] is 0.999; the normalized growth under setting [4] is 1.01; the normalized growth under setting [5] is 0.998; the normalized growth under setting [6] was 1.01. The normalized growth by setting is: under setting [15], 1.01; under setting [7], 0.998; (S. cerevisiae deletion strains, locus YNL128W, strain TEP1, active compounds read low) 0.959; under setting [8], 0.941; under setting [9], 0.947; under setting [10], 0.951. The normalized growth reads like this: under setting [16], 1; under setting [11], 0.845 (active); under setting [12], 1.01; under setting [13], 0.993.
On to `CCOC(=O)c1cnc2cc(C)nn2c1C`, for which the normalized growth under setting [1] is 0.994; the normalized growth (S. cerevisiae deletion strains, locus YBR229C, strain ROT2, active compounds read low) was 0.994; the normalized growth (S. cerevisiae deletion strains, locus YCL061C, strain MRC1, active compounds read low) is 0.999; the normalized growth (S. cerevisiae deletion strains, locus YDL101C, strain DUN1, active compounds read low) is 0.997; the normalized growth under setting [14] is 0.964; the normalized growth (S. cerevisiae deletion strains, locus YEL061C, strain CIN8, active compounds read low) is 0.997. For the same compound, the normalized growth is, setting by setting: (S. cerevisiae deletion strains, locus YGR078C, strain PAC10, active compounds read low) 1; under setting [6], 0.983; (S. cerevisiae deletion strains, locus YHR030C, strain SLT2, active compounds read low) 0.986; (S. cerevisiae deletion strains, locus YHR087W, strain rtc3, active compounds read low) 1.01; (S. cerevisiae deletion strains, locus YJL187C, strain SWE1, active compounds read low) 1.01; (S. cerevisiae deletion strains, locus YJR043C, strain POL32, active compounds read low) 1.01. For the same compound, the normalized growth by setting is: under setting [15], 0.998; (S. cerevisiae deletion strains, locus YKL190W, strain CNB1, active compounds read low) 0.992; (S. cerevisiae deletion strains, locus YLR039C, strain RIC1, active compounds read low) 0.987; (S. cerevisiae deletion strains, locus YLR058C, strain SHM2 (second series), active compounds read low) 1; (S. cerevisiae deletion strains, locus YLR085C, strain ARP6, active compounds read low) 0.944; (S. cerevisiae deletion strains, locus YLR262C, strain YPT6, active compounds read low) 0.99. Besides, the normalized growth (S. cerevisiae deletion strains, locus YML094W, strain GIM5, active compounds read low) was 0.953; the normalized growth (S. cerevisiae deletion strains, locus YMR219W, strain ESC1, active compounds read low) is 0.991; the normalized growth (S. cerevisiae deletion strains, locus YMR263W, strain SAP30, active compounds read low) was 1; the normalized growth (S. cerevisiae deletion strains, locus YNL298W, strain CLA4 (second series), active compounds read low) is 0.996; the normalized growth under setting [16] is 0.994; the normalized growth (S. cerevisiae deletion strains, locus YNR030W, strain Alg12, active compounds read low) is 0.981. For the same compound, the normalized growth (S. cerevisiae deletion strains, locus YOL006C, strain TOP1, active compounds read low) was 0.965; the normalized growth under setting [12] is 0.909; the normalized growth under setting [13] was 0.956; the normalized growth (S. cerevisiae deletion strains, locus YPR135W, strain CTF4, active compounds read low) was 1.01; the normalized growth (S. cerevisiae strains, strain wild type, active compounds read low) is 0.991.
